Most compounds without a hit are left out; they make up all but 3.4% or so of the library.
MITF inh = blocks human microphthalmia-associated transcription factor; AlphaScreen MITF homodimerization, bead proximity signal; actives 0.91% (n = 650,000); AID 1259374; O75030; inhibition, % at 2.6 µM; in the data active = inhibition above about 50%;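 note: 0% = vehicle wells with protein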
TEAD-YAP block = TEAD-YAP interaction inhibition | HEK-TIYL cells, TEAD-Gal4/YAP UAS-luciferase luminescence | inhibition, % at 9.12 µM | actives 1.4% (n = 640,000) | AID 1259422; in the data active = inhibition above about 32%;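 note: 0% = median of test compound wells and 100% = reference inhibitor wells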
GPR151 ag = human GPR151 activation; PathHunter beta-arrestin GPR151 cells, luminescence; activation, % at 11.2 µM; actives 1% (n = 650,000); in the data active = activation above about 4.9%;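 note: 0% = median of compound wells and 100% = cells with positive control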
FBW7 act = human FBW7 E3 ligase activation, primary screen. Q969H0. AlphaScreen FBW7–phospho-cyclin E peptide binding, activator screen. normalized activity (activation), % at 26.1 µM. actives 0.13% (n = 650,000). AID 1259310; in the data active = normalized activity above about 1.9%;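 note: purified mutant Fbw7 with reduced substrate affinity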
Target sequence (Q969H0 whole entry, looked up): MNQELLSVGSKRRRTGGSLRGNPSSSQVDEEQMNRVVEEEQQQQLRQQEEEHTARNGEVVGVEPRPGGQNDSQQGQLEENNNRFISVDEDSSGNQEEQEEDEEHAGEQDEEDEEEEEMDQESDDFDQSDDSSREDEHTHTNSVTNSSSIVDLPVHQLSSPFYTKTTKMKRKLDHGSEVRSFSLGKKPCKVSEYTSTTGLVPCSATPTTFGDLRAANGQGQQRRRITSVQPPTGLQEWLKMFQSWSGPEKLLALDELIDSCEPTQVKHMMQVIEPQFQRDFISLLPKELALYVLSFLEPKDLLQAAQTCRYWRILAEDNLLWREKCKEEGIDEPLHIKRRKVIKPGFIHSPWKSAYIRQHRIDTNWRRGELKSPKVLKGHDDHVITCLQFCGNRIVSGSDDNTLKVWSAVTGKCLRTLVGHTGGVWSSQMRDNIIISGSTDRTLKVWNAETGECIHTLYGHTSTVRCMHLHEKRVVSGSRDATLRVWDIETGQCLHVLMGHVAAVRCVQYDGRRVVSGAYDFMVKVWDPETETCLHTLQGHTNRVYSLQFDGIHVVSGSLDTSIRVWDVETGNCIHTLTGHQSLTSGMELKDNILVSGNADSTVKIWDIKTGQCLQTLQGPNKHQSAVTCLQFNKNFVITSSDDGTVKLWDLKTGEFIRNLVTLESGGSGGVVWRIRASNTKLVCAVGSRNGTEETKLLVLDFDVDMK
Numbers without * were called inactive.

SMILES	MITF inh	TEAD-YAP block	GPR151 ag	FBW7 act
O=C(c1cc(COc2ccc3ncccc3c2)on1)N1CCC(O)CC1	7	3	0	0
CCOc1ccc(Nc2nc(Nc3ccc(NC(C)=O)cc3)nc(C)c2[N+](=O)[O-])cc1	-3	44*	-1	0
Cc1cc(C(=O)NCCc2ccc(S(N)(=O)=O)cc2)cs1	-5	-6	1	0
CC1=C(C(=O)OC2CCCCC2)C(c2cccnc2)C2=C(CC(c3ccc(Cl)cc3)CC2=O)N1 (stereo not drawn)	-4	38*	0	0
Clc1cccc(/C=N/Nc2ncnc3nc[nH]c23)c1	4	58*	-5	0
CC(C)(C)C1CCc2c(sc(NC(=O)c3ccccc3F)c2C(=O)O)C1 (stereo not drawn)	8	43*	-1	1
COc1cc(Nc2nccn3c(-c4ccc(C)cc4)cnc23)cc(OC)c1OC	-6	46*	0	-1
Cc1nc(C)n(-c2ccc(Nc3nc(-c4cnn(C)c4)cc(N(C)C)n3)cc2)n1	15	33*	-2	0
N#Cc1cnn(Cc2ccccc2)c1NC(=O)c1cccc(C(F)(F)F)c1	10	3	-1	0
COc1ccc(S(=O)(=O)CCC(=O)Nc2nc3ccc(C)cc3s2)cc1	16	-1	-1	0
CCN1CCN(c2ncc(-c3ccccc3)cc2C=O)CC1	-2	36*	2	0
O=[N+]([O-])c1cc(S(=O)(=O)N/N=C/c2ccc(O)c(O)c2O)ccc1Cl	55*	2	0	0
CC(C)(C)c1ccc(O)c(/C=N/NC(=O)c2ccc3c(c2)OCCO3)c1	29	45*	0	0
COc1cc([C@@H]2c3cc4c(cc3[C@H](O)C3COC(=O)[C@@H]32)OCO4)cc(OC)c1OC (stereo partly drawn)	-1	55*	1	0
C/C(=N\NC(=O)Cc1cccs1)c1ccc(O)cc1	1	-32	0	0
CC(=O)Nc1ccc(Nc2nc(Nc3ccc4ncccc4c3)nc3c2ncn3Cc2ccc(C(F)(F)F)cc2)cc1	7	-6	3	0
CN1CCC(Oc2ccc(C(=O)Nc3ccc4[nH]ncc4c3)cn2)CC1	34	88*	-1	0
CCOc1ccccc1/C=N\NC(=O)Cc1cccs1	9	2	0	0
O=C(N/N=C/c1ccc([N+](=O)[O-])cc1)c1cccs1	-3	-40	0	0
Cc1ccccc1OCC(=O)Nc1ncc(Cc2ccc(F)cc2)s1	-6	51*	-1	0
CSc1nc(N)c(C#N)cc1C#N	3	6	-1	0
COc1ccc2c(c1)-c1c(ssc1=S)C(C)(C)N2C(=O)CSc1nnc(C)s1	19	34*	-1	0
Cc1cnc(Nc2ccc(N3CCOCC3)cc2)nc1Nc1ccc2c(c1)OCO2	18	80*	4	0
COc1cc(/C=N/O)ccc1OCc1cccc(C(=O)O)c1	0	94*	-9	0
O=C(N/N=C/c1ccc(O)cc1O)c1ccc(NC(=O)c2ccccc2Cl)cc1	19	15	0	-1
SMILES	MITF inh	TEAD-YAP block	GPR151 ag	FBW7 act
COc1ccc2c(c1)OCC(Cc1ccc(OC)c(O)c1)C2=O (stereo not drawn)	1	50*	3	0
Cc1cc(NC(=O)c2cccc(F)c2)ccc1-c1cc2ccccc2oc1=O	-14	-1	0	0
O=[N+]([O-])c1ccc(N2CCCC2)cc1N1CCc2ccccc2C1	-12	73*	0	0
CN(C)Cc1c(C(=O)N/N=C/c2ccc(O)cc2O)nnn1-c1nonc1N	15	24	0	-1
Cc1cnc(N2CCCC2CO)nc1NCc1ccccc1 (stereo not drawn)	2	50*	-1	0
CCC(C(=O)NC1CCCC1)N(Cc1ccco1)C(=O)CNS(=O)(=O)c1ccccc1 (stereo not drawn)	4	3	1	0
COc1ccc(CCNC(=O)COc2cccc3c2CCN(Cc2ccccc2F)C3=O)cc1OC	-2	4	0	0
O=C(Nc1ccc(-c2cn[nH]c2)cc1)OCc1ccccc1	0	-14	-1	0
COc1ccccc1N1CCN(Cc2cc(Cl)c3cccnc3c2O)CC1	42	32*	-3	-1
Cc1ccc(/C=C2/SC(=O)NC2=S)o1	76*	-5	1	0
CC(OC(=O)c1ccco1)C(=O)NCc1ccccc1 (stereo not drawn)	22	1	0	0
O=C(CCc1ccccc1)Nc1ccc(Cc2ccncc2)cc1	0	40*	2	0
O=C1CCCN1CCCNc1nc(Nc2ccc(N3CCOCC3)cc2)nc2c1ncn2-c1ccsc1	-1	59*	-1	0
Oc1c(C(c2cccs2)N2CCN(c3ccccn3)CC2)ccc2cccnc12 (stereo not drawn)	38	91*	1	0
N#Cc1c(Cl)nsc1N/N=C/c1ccccc1	4	41*	2	0
c1ccc2c(c1)OCC(c1nc3ccc(-c4ncnc5[nH]ccc45)cc3[nH]1)O2 (stereo not drawn)	5	49*	0	0
O=C(Nc1ccc2nc(-c3ccco3)c(-c3ccco3)nc2c1)N1CCCC1	94*	2	0	0
Cc1ccc2c(c1)C(=O)C(=O)N2CC(=O)N(CC(=O)NC1CC1)C(C)(C)C	6	7	0	0
Cc1cccc(Cn2c(NCc3ccco3)nc3c2c(=O)n(C)c(=O)n3C)c1	13	46*	0	0
O=C(NNC(=S)Nc1ccccc1C(F)(F)F)c1ccc(Br)o1	-21	-32	-2	0
O=C1CCC([N+](=O)[O-])C(c2ccc(Cl)c(Cl)c2)N1 (stereo not drawn)	-7	-6	-1	0
COc1cc(C=O)ccc1OCc1ccc(C(=O)O)cc1	-13	-7	1	0
COc1ccc(/C=C2/SC(=Nc3ccccc3Cl)NC2=O)cc1	3	37*	1	0
CC1(C)CC(=O)c2c(oc3c2cc(NS(=O)(=O)c2ccc(Cl)c([N+](=O)[O-])c2)c2ccccc23)C1	7	4	1	0
CCc1ccc(C2=CC(c3ccc(Cl)cc3)n3nnnc3N2)cc1 (stereo not drawn)	6	6	2	0
SMILES	MITF inh	TEAD-YAP block	GPR151 ag	FBW7 act
Cc1cc(NC(=O)Cn2c3c(c4ccccc42)CCC3)no1	11	57*	2	0
COc1ccccc1N1CCN(Cc2cc([N+](=O)[O-])c3cccnc3c2O)CC1	18	14	-1	-1
O=C(C1C2CCCCC21)N(CCN(C(=O)C1C2CCCCC21)c1ccccc1)c1ccccc1 (stereo not drawn)	-3	8	-1	0
CC(=O)Oc1ccc(C2Nc3c(C(=O)O)cccc3C3C=CCC32)cc1 (stereo not drawn)	66*	10	0	-1
COc1ccc(Cl)cc1NC(=O)CSc1nc(N)cc(N)n1	0	-8	0	0
c1ccc2oc(-c3ccc(-c4nc5ccccc5o4)cc3)nc2c1	7	2	-1	0
NN1C(=O)/C(=C/c2ccc(O)c(Br)c2)SC1=S	20	33*	-8	-1
O=C(OCC(=O)C12CC3CC(CC(C3)C1)C2)c1cccnc1Cl	4	1	-1	0
Cn1c(=O)cc(OCCCC(=O)Nc2ccc(Cl)cn2)c2ccccc21	5	43*	0	0
CC1CCCN(c2cc(NCC(=O)O)c3c4c(onc24)-c2ccccc2C3=O)C1 (stereo not drawn)	59*	67*	-1	-1

Screening data: PubChem BioAssay, The Scripps Research Institute Molecular Screening Center
